Test results from PubChem BioAssay (NCATS).
Inconclusive results are not listed. Calls of active or inactive are those of the source. Calls come from the whole dose curve; as a rule, active = well fitted inhibition curve with a large enough effect; inconclusive = small, poorly fitted or top-dose-only effect, or effect the other way; inactive = no such curve, though single readings can be large or run the other way.

Assay: High Content Imaging Cell-Based qHTS for Inhibitors of the mTORC1 Signaling Pathway in MEF Cells (AID 2667);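 note: Tsc2-/- p53-/- MEFs stably re-expressing wild-type Tsc2 exposed 24 h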
Conditions: series mostly up to 38.3 µM
Procedure, shortened: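 MEF (Tsc2-/-, p53-/-, WT Tsc2 re-expressed); cpd 24 h, 37 °C; PFA fix; Alexa-488 anti-p-rpS6 Ser235/236, PI, Hoechst; IN Cell imaging; Hoechst/Alexa-488 intensity ratio; % active cells, thresholds set from rapamycin and DMSO wells.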

Structure (SMILES)	outcome
OC(CCN1CCCCC1)(c1ccccc1)C1CC2C=CC1C2 (centres undefined)	inactive
CC(C)NCC(O)COc1ccc(COCCOC(C)C)cc1 (centres undefined)	inactive
NNCCc1ccccc1	inactive
CC(C)(Sc1ccc(CCN(CCCCC2CCCCC2)C(=O)NC2CCCCC2)cc1)C(=O)O	inactive
